Data from the supplement of paper PMC6555819.

Columns and labels:
Assay in all cases: PBM binding z-score (relative to random genomic background probes); higher = stronger binding; sequences stand for … in GC…GCGATTGACAGCGTAGAATGAAGG
[1] = system: FXR:RXRa (NR concentration 270 nM, RXRa partner concentration 90 nM)
In short: (§1)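 Probes were double-stranded and carried 34-nt variable regions with direct-repeat seeds, single-nucleotide variants, half-site ablations and random human genomic background sequences, printed on custom Agilent 4×180K protein-binding microarrays. Arrays were incubated 1 h with ligand-free nuclear receptor dimers in PBS pH 7.4, 2% milk, 0.02% Triton X-100, 1 mM DTT, 0.2 mg/mL BSA and 0.4 mg/ml salmon testes DNA. Antibodies against each partner (one per run) detected binding, and scanned fluorescence was regression-normalized. Binding z-scores use the random background probes as reference.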

[2] = system: LXRa:RXRa (NR concentration 270 nM, RXRa partner concentration 90 nM)
In short: as §1

[3] = system: LXRa homodimer (NR concentration 270 nM)
In short: as §1

[4] = system: LXRb:RXRa (NR concentration 270 nM, RXRa partner concentration 90 nM)
In short: as §1

[5] = system: LXRb homodimer (NR concentration 270 nM)
In short: as §1

[6] = system: PPARa:RXRa (NR concentration 270 nM, RXRa partner concentration 90 nM)
In short: as §1

[7] = system: PPARg:RXRa (NR concentration 180 nM, RXRa partner concentration 90 nM)
In short: as §1

[8] = system: PPARg:RXRa 270nM:90nM, anti-RXR (NR concentration 270 nM, RXRa partner concentration 90 nM)
In short: as §1

[9] = system: PPARg:RXRa 30nM:10nM, anti-RXR (NR concentration 30 nM, RXRa partner concentration 10 nM)
In short: as §1

[10] = system: PPARg:RXRa 90nM:30nM, anti-RXR (NR concentration 90 nM, RXRa partner concentration 30 nM)
In short: as §1

[11] = system: PPARg:RXRa DBDmut IVT, anti-RXR (DBD mutation: RXRa K156A/R161A, NR concentration 270 nM, RXRa partner concentration 90 nM)
In short: as §1

[12] = system: PPARg:RXRa IVT, anti-PPARg (NR concentration 270 nM, RXRa partner concentration 90 nM)
In short: as §1

[13] = system: PPARg DBDmut:RXRa IVT, anti-PPARg (DBD mutation: PPARg1 K132A/R137A, NR concentration 270 nM, RXRa partner concentration 90 nM)
In short: as §1

[14] = system: PPARg DBDmut IVT, anti-PPARg (DBD mutation: PPARg1 K132A/R137A, NR concentration 270 nM)
In short: as §1

[15] = system: PPARg homodimer (NR concentration 180 nM)
In short: as §1

[16] = system: PXR:RXRa (NR concentration 270 nM, RXRa partner concentration 90 nM)
In short: as §1

[17] = system: PXR homodimer (NR concentration 270 nM)
In short: as §1

[18] = system: RARa:RXR (NR concentration 270 nM, RXRa partner concentration 90 nM)
In short: as §1

[19] = system: RARa homodimer (NR concentration 270 nM)
In short: as §1

[20] = system: RARb:RXRa (NR concentration 270 nM, RXRa partner concentration 90 nM)
In short: as §1

Sequence | PBM binding z-score [1] | PBM binding z-score [2] | PBM binding z-score [3] | PBM binding z-score [4] | PBM binding z-score [5] | PBM binding z-score [6] | PBM binding z-score [7] | PBM binding z-score [8] | PBM binding z-score [9] | PBM binding z-score [10] | PBM binding z-score [11] | PBM binding z-score [12] | PBM binding z-score [13] | PBM binding z-score [14] | PBM binding z-score [15] | PBM binding z-score [16] | PBM binding z-score [17] | PBM binding z-score [18] | PBM binding z-score [19] | PBM binding z-score [20]
CCGACTGTGGCAAAGGTTACCATACTCAGTACGA | 0.857 | 1.38 | 0.228 | 1.73 | -0.558 | 4.03 | 8.41 | 7.91 | 6.78 | 8.43 | 2.07 | 3.83 | 0.000701 | -0.266 | 1.71 | 1.84 | 0.27 | 2.56 | 0.0109 | 1.9
TCTCGGAGGAGACGAAAGGTCAGAGCTCGACATC | 2.04 | 2.95 | 1.15 | 2.59 | -0.403 | 3.49 | 3.2 | 5.01 | 3.66 | 4.7 | 0.912 | 1.49 | -0.00299 | -0.844 | 3.1 | 3.44 | -0.0245 | 4.57 | 1.35 | 3.44
GCGACTGGGGAATCAGCAGGTTACCATAACTTAA | -0.766 | -0.57 | -0.287 | 0.0771 | -1.25 | 0.0843 | 0.0906 | -0.19 | -0.448 | -0.292 | 0.44 | 0.213 | -0.564 | -0.355 | -0.3 | -0.375 | -0.366 | -0.13 | -0.219 | -0.211
CATACAGGGTTAGCTAGGCCAGAGTAGGGACGGC | 0.0541 | 0.22 | -0.431 | -0.176 | -0.302 | 0.689 | 0.625 | 0.647 | -0.0439 | 0.397 | -0.169 | 0.541 | -0.056 | -0.72 | -0.367 | -0.275 | -0.684 | 0.13 | -0.529 | 1.07
CGAACTACGTCATTGACAGGACAGTGAATAGTAA | -0.386 | -0.38 | -0.195 | -0.327 | -0.182 | -0.47 | 0.307 | -0.251 | -0.294 | -0.164 | -0.246 | -0.155 | 0.611 | 0.69 | 0.0858 | -0.217 | 0.0481 | -0.22 | 0.592 | -0.0589
GCTAGCAGGCCATATGGGTCACTCAATGACGGGC | 0.207 | 0.285 | -0.185 | 0.489 | -0.907 | 1.98 | 1.57 | 1.27 | -0.31 | 0.766 | 1.57 | 2.68 | -0.447 | -0.866 | -0.0235 | 0.585 | -0.337 | 1 | -0.311 | 1.62
AATACAGGGTCATCGTTGGCCAGAGTACGCACAG | 7.42 | 6.21 | 2.13 | 4.57 | 1.5 | 5.96 | 6.68 | 5.97 | 2.51 | 4.75 | 2.72 | 4.4 | 1.78 | 2.43 | 2.34 | 4.57 | 0.72 | 5.31 | 1.34 | 4.37
TCATATAGGTAAGGGTGAAAGTCGAACGATATGA | 0.857 | 0.803 | -0.00999 | 0.694 | -0.563 | 2.47 | 2.7 | 3.29 | 3.87 | 3.72 | 2.65 | 2.84 | 1.53 | 1.28 | 1.03 | 0.664 | 0.181 | 1.14 | 0.462 | 1.13
ATCTCTAGGGAACCAAGTTCAGTGAATGCCGAAC | -0.221 | 0.011 | 0.471 | 0.284 | 0.239 | 0.00792 | -0.0553 | 0.046 | 0.00419 | 0.0789 | 0.604 | 0.283 | 0.0886 | 0.863 | 0.45 | 1.24 | 1.73 | 0.461 | 0.0341 | 0.674
ATCTCTAGGTAAGACTCAGTTCAGCGAAGAACGC | 0.373 | 0.369 | 0.471 | 0.111 | 0.684 | 0.278 | 0.231 | 0.241 | 0.0173 | 0.278 | 1.67 | 1.01 | 0.389 | 0.673 | 0.96 | 0.943 | 1.37 | 0.477 | 1.01 | 0.277
